Marburg entry inh = Marburg virus entry inhibition; Marburg virus pseudotyped entry inhibition, cell reporter; 300,000 compounds, 1.8% hits; AID 540276; Potency, µM (titrated, usually from 37.8 µM), for the others: at the highest dose activity change, negative = inhibition, hits mostly inhibitors; calls by dose curve; tested in HEK293 cells; further: potency means the concentration at half of the fitted maximal effect; on the % scale 0 is the no-effect control and ±100 the full control effect
Lassa entry inh = inhibitors of Lassa virus binding or cell entry; 300,000 compounds, 1.2% hits; Potency, µM (doses to about 37.9 µM), without a hit: at the top dose activity change, negative = inhibition, most hits filed as inhibitors; AID 540256; Lassa virus pseudotype entry inhibition, cell reporter; calls by dose curve; tested in HEK293 cells; further: potency means the concentration at half of the fitted maximal effect; on the % scale 0 is the no-effect control and ±100 the full control effect; nearly all actives have a fitted effect of over 50% in size
CHX counter = counter-screen for Shiga toxin inhibitors: cycloheximide protein synthesis inhibition; cell reporter, cycloheximide protein synthesis inhibition counterscreen; max response, %; 300,000 compounds, 12% hits; in the data active means max response mostly above about 13%, no sharp cut-off; inactive means mostly below about 14%; further: read at 38.3 µM for the half of the compounds with a filed dose; 0% is about no effect
Pf growth 48h = inhibits P. falciparum growth in the first generation, 48 h. Potency, µM (highest dose often 28.7 µM), for inactives: at the top dose activity change, negative = inhibition, most hits filed as inhibitors. 310,000 compounds, 5.9% hits. P. falciparum luciferase growth in erythrocytes, 48 h; further: potency means the concentration at half of the fitted maximal effect; on the % scale 0 is the no-effect control and ±100 the full control effect
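Cell-based growth assay: transgenic P. falciparum expressing firefly luciferase, cultured in red cells within RPMI 1640 containing 0.5% w/v Albumax, 24 mM bicarbonate and gentamycin. A drop in luciferase activity indicates inhibition.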
Pf growth 96h = P. falciparum growth inhibition at 96 hours. P. falciparum luciferase reporter growth, 96 h. Potency, µM (series often up to 28.7 µM), without a hit: at the highest dose activity change, negative = inhibition, usual class: inhibitors. 320,000 compounds, 6.9% hits; further: potency means the concentration at half of the fitted maximal effect; on the % scale 0 is the no-effect control and ±100 the full control effect
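Infected RBCs, 2% Hct / 0.05% parasitemia final; luciferase-reporter P. falciparum; cpd 96 h, 37 C, 5% CO2; luciferase detection reagent; luminescence.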
Shiga inhibitor = Shiga toxin inhibition | Vero cells, Shiga toxin protein synthesis inhibition reporter | 290,000 compounds, 9.2% hits | AID 2315 | inhibition, % at 38.7 µM; in the data active means inhibition mostly above about 28%, no sharp cut-off; inactive means mostly below about 43%; further: 0% is about no effect
* = called active by the depositor; i = inactive; u = inconclusive; x = not tested or not shown; [ ] = remark or other dose. Sampled rows, rich in hits. Any-hit rate of the full collection: about 19%. Unless noted, the call rests on the fitted dose curve; in most records, active means well fitted inhibition curve with a large enough effect; inconclusive means small, poorly fitted or top-dose-only effect, or another doubt; inactive means no such curve, though single readings can be large or run the other way.

SMILES | Marburg entry inh | Lassa entry inh | CHX counter | Pf growth 48h | Pf growth 96h | Shiga inhibitor
Cc1cc(C)n(-c2ccc(Cl)c(C(=O)NCc3ccccc3)n2)n1 | -27%[46.1 µM] | x | 0 | -12%[5.75 µM] | -1% | 7
CC(C)(C)OC(=O)[C@H](Cc1ccccc1)NC(=O)c1[nH]cnc1C(=O)N[C@@H](Cc1ccccc1)C(=O)OCc1ccccc1 | x | x | -4 | u | u | -4
COC(=O)c1ccc(Cn2cc(/C=C\[N+](=O)[O-])c3ccccc32)o1 | u | u | -3 | 4.7µM* | u | x
Cc1c(C(=O)Nc2cccc(Cl)c2)sc2nc3n(c(=O)c12)N=C(c1cccc(Br)c1)CS3 | x | 28%[46.1 µM] | x | x | x | x
Cc1ccc2oc(=O)c3cc(C(=O)NCCCN4CCc5ccccc5C4)sc3c2c1 | -5% | -3% | -2 | -17% | 12µM* | -14
Cc1cc(OCC(=O)NNC(=S)NC(=O)c2ccc(Br)o2)ccc1Cl | x | x | -3 | 5% | u | -3
Cc1cc(NS(=O)(=O)c2ccc(NC(=O)/C=C/c3c(F)cccc3Cl)cc2)no1 | -3% | 14% | -5 | 7% | u | -2
CC(C)c1cccc(OCCn2c(-c3ccc(Cl)cc3)nc3ccccc3c2=O)c1 | 7%[46.1 µM] | 10%[46.1 µM] | x | x | x | x
CCOC(=O)CC1(NC(=O)C2CCC(=O)N(Cc3ccccc3F)C2)CCCCC1 (configuration not stated) | x | x | 16 | -2% | -3% | 14
CCOC(=O)NC1(C(F)(F)F)NC(=O)N(c2ccc(F)cc2)C1=O (configuration not stated) | 11% | 12% | -4 | 1% | 4.7µM* | -8
COc1ccc(N(CC(=O)Nc2cccc(SC)c2)S(C)(=O)=O)cc1 | 22% | 0% | 23* | 15% | u | 49*
COc1ccc(-c2cc(-c3ccc(C)cc3)n[nH]2)c(O)c1 | x | x | 44* | u | 34% | 94*
Cc1c(C(=O)C(=O)NCCC2=CCCCC2)c2ccccc2n1C | 4% | 12% | 6 | u | 4% | 24
O=[N+]([O-])c1ccc(-c2c(-c3ccccc3)ncc3ccc(F)cc23)cc1 | x | x | x | -14% | u | x
O=C1CSC(=O)N1CC(O)COc1ccc(Cl)cc1 (configuration not stated) | 13% | -1% | 39* | 19% | -4% | 86*
Cc1ccc2nc(/C(C#N)=N/O)[nH]c2c1 | -1% | -7% | 4 | u | 13µM* | 16
O=C(COc1ccccc1)N1CCN(S(=O)(=O)c2cccs2)CC1 | u | 4% | 3 | -19% | x | -2
CN(CCOC(=O)C1c2ccccc2Oc2ccccc21)C(C)(C)C | -7% | 1% | 1 | 8% | -34% | -9
O=C(OCc1nnc(-c2ccccc2)o1)c1cc(F)c(F)cc1Cl | 0% | 10% | 3 | 12% | 14% | -3
Cc1cc(C)c(S(=O)(=O)NCC2CCC(C(=O)NCCCN3CCC(C)CC3)CC2)c(C)c1 (configuration not stated) | x | x | -1 | 9.3µM* | 8% | -8
Cc1cc(C)c(-c2csc(NC(=O)/C=C/c3cccs3)n2)c(C)c1 | u | u | -5 | -20% | 12µM* | -10
OC(COc1ccc(F)cc1)CN1CCN(CC(O)COc2ccc(F)cc2)CC1 (configuration not stated) | u | -11%[46.1 µM] | -2 | -18% | 18% | 5
O=C(CN(C(=O)c1cccc([N+](=O)[O-])c1)C1CCCCC1)Nc1ccc(Cl)c([N+](=O)[O-])c1 | 3% | -14% | -5 | 1.9µM* | u | -4
Cc1sc(NC(=O)/C=C/c2ccc(C(C)C)cc2)c(C#N)c1C | u | u | -1 | 4% | 45% | -6
O=C(c1cc(COc2ccc3ncccc3c2)on1)N1CCC[C@H]1CO | -21% | u | 34* | -6% | u | 56*
SMILES | Marburg entry inh | Lassa entry inh | CHX counter | Pf growth 48h | Pf growth 96h | Shiga inhibitor
CCCCn1c(Nc2ccc(OC)cc2)nc2ccccc21 | x | x | -2 | 17% | 41% | -1
CCOC(=O)c1ccc(CN(Cc2ccc(F)cc2)S(=O)(=O)c2ccc(F)c(C(=O)Nc3c(C)cccc3C)c2)cc1 | x | 13%[46.1 µM] | x | x | x | x
O=C(Nc1ccc(Cl)cc1C(=O)NCCN1CCOCC1)c1ccco1 | 13% | 9% | -1 | -2% | 125% | 2
COC(=O)c1cc(Cl)c(NC(=O)C(C)C)cc1OC | 27%[46.1 µM] | -5% | -2 | 4% | u | -4
Cc1cc(C)n(-c2nnc(N3CCN(c4ccc(F)cc4)CC3)nn2)n1 | 14%[46.1 µM] | 9%[46.1 µM] | 29 | u | 0.37µM* | -4
O=C(CSc1ccc(-c2ccco2)nn1)N1CCCC1 | 4%[46.1 µM] | 24%[46.1 µM] | 14 | 13% | -12% | 10
CN(C)c1ccc(C(=O)Nc2ccc(CN3CCS(=O)(=O)CC3)cc2)cc1 | x | x | 36* | 7% | -3% | 52
CC(OC(=O)C1CCN(c2ccc(C(F)(F)F)cn2)CC1)C(=O)Nc1ccc(S(N)(=O)=O)cc1 (configuration not stated) | -1% | -3% | 13 | u | 13µM* | -4
O=C(CC1C(=O)NCCN1C/C=C/c1ccccc1)NCCc1cccnc1 (configuration not stated) | -3%[46.1 µM] | 9% | -1 | 11% | 0% | 11
Cc1ccc(C(=O)NCCOc2cccc(C)c2)cc1 | 23% | -27% | 37* | 45% | 8% | 83*
CCN(CC)c1nc(-c2ccccn2)nc(-c2ccccc2)c1C#N | 6.3µM* | u | -4 | u | 4.1µM* | -5
COc1ccc(/C=N/Nc2ncnc(Cl)c2N)cc1OC | 0% | 6% | 14* | 6% | 24% | 13
CC1=Nc2cc(C(=O)NC3CCCCC3)ccc2Sc2ccc(Cl)cc21 | x | 4µM* | x | x | x | x
COc1ccc(N2C3=C(C(=O)CC(C)(C)C3)C(c3ccccc3OC)C3=C2CC(C)(C)CC3=O)cc1 | u | -2%[46.1 µM] | 0 | u | u | -1
C/C(=N\NC(=O)c1ccccc1Cl)c1ccccn1 | x | x | 28* | 1.7µM* | -5% | 85*
O=C(Nc1nc(-c2ccc(Cl)s2)cs1)c1cccs1 | -4% | u | 30* | u | -18% | 98*
Fc1ccc(-c2cnn3c(-c4ccncc4)ccnc23)cc1 | 9%[46.1 µM] | u | 22* | 145% | i | 73*
CCOC(=O)C1CCN(C(=O)c2cc3c(ccc4ccccc43)o2)CC1 | 8% | 23% | 59* | 216% | 10% | 121*
C=CCn1c(CCNC(=O)c2cccs2)nnc1SCC(=O)Nc1cccc(F)c1 | -2% | 2% | -2 | -8% | x | -12
O=C(CSc1nnc(Cc2ccccc2)n1Cc1ccccc1)NCc1ccco1 | -6% | 20% | 12 | u | 10% | 23*

High-throughput results as filed in PubChem.
